Bioassay records: PubChem, National Center for Advancing Translational Sciences (NCATS)
This excerpt belongs to a sample that is enriched for hits.
Methyltransferases – Primary Screen for Target Class Profiling of Small Molecule Inhibitors of Methyltransferases. purified enzyme, MTase-Glo SAH luminescence; active compounds read low. calls only at 40 µM. 25,000 tested, 3.9% active; call rule not given here
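Each enzyme was assayed with SAM and its substrate. SAH formation detected by MTase-Glo luminescence; single-point 40 uM screen[…].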
Active calls of the source: *; i = inactive; + = active, no number; ! = a repeat was not active. On the % scale 0 is the no-effect control and ±100 the full control effect.

SMILES | Methyltransferases
COc1ccc(CCN2C(=O)c3cc4ccccc4n3CC2(C)C(=O)NCc2ccccc2OC)c(OC)c1 (stereo not given) | i
CCCNC(=O)c1ncn2c1C(=O)N(C1CC1)C(C)(C(=O)NCc1ccc(F)cc1)C2 (stereo not given) | i
CN(CC(=O)N(Cc1ccc(C2CCCCC2)cc1)c1ccc(C(=O)O)cc1)S(=O)(=O)c1c(F)c(F)c(F)c(F)c1F | +
C[C@@H](Oc1cc(-n2cnc3ccc(OC4CCN(C)CC4)cc32)sc1C(N)=O)c1ccccc1Cl | +
COc1cc(/C=C/C(=O)O[C@H]2[C@H](O)[C@@H](CO)O[C@@]2(CO)O[C@H]2O[C@H](CO)[C@@H](O)[C@H](O)[C@H]2O)ccc1O | i
O=C(/C=C/c1ccc(O)c(O)c1)OC[C@H]1O[C@@H](OC2CCCCC2O)[C@H](O)[C@@H](O)[C@@H]1O (stereo not given in full) | i
O=C(c1ccc(OCCCc2cnc[nH]2)cc1)C1CC1 | i
COc1ccc(Cl)cc1NC(=O)c1ncn2c1C(=O)N(C1CC1)C(C)(C(=O)NCc1ccc(F)cc1)C2 (stereo not given) | i
COc1cc2c(cc1-c1c(C)noc1C)ncc1[nH]c(=O)n(C(C)c3ccccn3)c12 (stereo not given) | +!
O=C(Cn1nc2n(Cc3ccccc3)c(=O)c3ccccc3n2c1=O)Nc1cccc(Cl)c1 | i
Cc1ccc(Cn2nc3n(CCCOC(C)C)c(=O)c4ccccc4n3c2=O)cc1 | i
CCC(C)NC(=O)c1ccc2c(=O)n(C(C)C)c3nn(CC(=O)Nc4ccccc4)c(=O)n3c2c1 (stereo not given) | i
COc1ccccc1CNC(=O)c1ccc2c(=O)n(-c3cccc(F)c3)c3nnc(C)n3c2c1 | i
CCOC(=O)c1cc2n(n1)CC(C)(C(=O)NCCC(C)C)N(c1cccc(C)c1C)C2=O (stereo not given) | i
Cc1ccc(Cl)cc1Nc1nn2c(=O)c3ccc(C(=O)NC4CCC(C)CC4)cc3nc2s1 (stereo not given) | i
CCC(C)NC(=O)c1ccc2c(=O)n(C)c3nn(CC(=O)Nc4ccccc4C)c(=O)n3c2c1 (stereo not given) | i
CCN(C(=O)Cn1c(=O)oc2cc(S(=O)(=O)N3CC(C)CC(C)C3)ccc21)c1ccccc1 (stereo not given) | i
Cc1ccc(Cn2c(=O)c3ccccc3n3c(=O)n(Cc4ccccc4F)nc23)cc1 | i
CC(C)NC(=O)c1ccc2c(=O)n(C(C)C)c3nn(CC(=O)NC(C)(C)C)c(=O)n3c2c1 | i
CCOC(=O)c1cc2n(n1)CC(C)(C(=O)NCc1ccccc1)N(c1cc(C)cc(C)c1)C2=O (stereo not given) | i
COc1ccccc1CNC(=O)CCc1nnc2n(Cc3ccccc3Cl)c(=O)c3ccccc3n12 | i
Cc1ccc(NC(=O)c2ccc(CN3CCNCC3)cc2)cc1Nc1nccc(-c2cccnc2)n1 | i
COc1ccc(CCNC(=O)CCc2nnc3n(Cc4ccccc4)c(=O)c4ccccc4n23)cc1OC | i
COc1cc2nc(N3CCC(N4CCCCC4)CC3)nc(NC3CCCCCC3)c2cc1OC | +
CC1(C)CC[C@]2(C(=O)O)CC[C@]3(C)C(=CCC4[C@@]5(C)C[C@@H](O)[C@H](O)[C@@](C)(CO)C5[C@H](O)C[C@]43C)[C@@H]2C1 (stereo not given in full) | i
SMILES | Methyltransferases
CN(C)S(=O)(=O)c1ccc2c(c1)/C(=C/c1cc3c([nH]1)CCCC3)C(=O)N2 | i
O=C(/C=C/c1ccc(O)cc1)OCC1=CC2OC(=O)C3=CO[C@@H](O[C@@H]4O[C@H](CO)[C@@H](O)[C@H](O)[C@H]4O)[C@H]1[C@@H]32 (stereo not given in full) | i
Cc1ccc(Cn2c(=O)c3ccccc3n3c(CCC(=O)N4CCN(c5ccc(Cl)cc5)CC4)nnc23)cc1 | i
CN1CCN(c2nc3c(c(=O)[nH]2)CCN(Cc2cn[nH]c2-c2ccc(F)cc2)CC3)CC1 | i
CCCn1c(=O)c2ccc(C(=O)NC(C)C)cc2n2c(SCC(=O)NC3CCCCC3)nnc12 | i
O=C(O)COCCN1CCN(C(c2ccccc2)c2ccc(Cl)cc2)CC1 (stereo not given) | i
Clc1ccccc1C1Nc2ccc(Br)cc2C2C=CCC21 (stereo not given) | i
COC(=O)C1=C2Nc3ccccc3C23CCN2CCCC(C(C)O)(C1)C23 (stereo not given) | +
NC1(c2ccc(-c3nc4ccn5c(=O)[nH]nc5c4cc3-c3ccccc3)cc2)CCC1 | +
Cc1ccc(C)c(N2C(=O)c3cc4sccc4n3CC2(C)C(=O)NC2CCC(C)CC2)c1 (stereo not given) | i
CCC(C)NC(=O)Cn1nc2n(C(C)C)c(=O)c3ccc(C(=O)NC4CCCCC4)cc3n2c1=O (stereo not given) | i
N=C(N)c1ccc(OCCCCCOc2ccc(C(=N)N)cc2)cc1 (tested in a mixture with another compound) | +
COc1ccc(-c2nnc3n(CCCOC(C)C)c(=O)c4ccccc4n23)cc1OC | i
CCOC(=O)C1CCN(S(=O)(=O)c2ccc(Cl)c(-c3nnc(-c4ccccc4)o3)c2)CC1 | i
Cn1nc2n(C)c(=O)c3ccc(C(=O)NC4CCCCC4)cc3n2c1=O | i
CC1CCCC(NC(=O)C2(C)Cn3c(cc4occc43)C(=O)N2Cc2ccccc2)C1C (stereo not given) | i
COC(=O)c1cccc(Nc2ncnc3ccc(C)cc23)c1 | i
COCCOc1cc2ncnc(Cl)c2cc1OCCOC | i
c1cc(N[C@@H]2CCNC2)nc(-c2cnc3ccc(-c4cn[nH]c4)cn23)c1 | +
COc1ccc(C)cc1N1C(=O)Cn2cccc2C1C(=O)NC1CCC(C)CC1 (stereo not given) | i
CC1=CC(=O)C2C(C)(C)CCCC2(C)C12CCC1(COC(=O)C1)O2 (stereo not given) | +
COc1cccc(NC(=O)CSc2nnc3n(CC(C)C)c(=O)c4cc(F)ccc4n23)c1 | i
Cc1ccccc1NC(=O)N1Cc2c(sc3c2CCCC3)-n2cccc2C1c1cccc(F)c1 (stereo not given) | i
CC(=O)Nc1c2n(c3ccc(F)cc13)CC(C)(C(=O)NCCC(C)C)N(C1CCCCC1)C2=O (stereo not given) | i
CCc1ccc(NC(=O)CSc2nnc3n(Cc4ccc(F)cc4)c(=O)c4ccccc4n23)cc1 | i
SMILES | Methyltransferases
COC(=O)c1ccc(O[C@@H]2O[C@H](CO)[C@@H](O)[C@H](O)[C@H]2O)c(OC)c1 | i
O=c1[nH]c2ccc(S(=O)(=O)Nc3ccccc3)cc2[nH]1 | i
CCNc1nc(Nc2cc(F)c(C(=O)N3CCOCC3)cc2OC)ncc1C(F)(F)F | +
CCOC(=O)CCN(C(=O)c1ccc2c(c1)nc(CNc1ccc(C(=N)N)cc1)n2C)c1ccccn1 | +
C=Cc1ccc(Cn2nc3n(C(C)C)c(=O)c4ccc(C(=O)NC(C)C)cc4n3c2=O)cc1 | i
COc1ccccc1CNc1nc2c(S(=O)(=O)c3ccc(C)c(C)c3)nnn2c2ccccc12 | i
CC(C)c1cc(-c2n[nH]c(=O)n2-c2ccc3c(ccn3C)c2)c(O)cc1O | +
CCc1cc2c(cc3n2CC(C)(C(=O)NC2CCCCCC2)N(Cc2cccc(Cl)c2)C3=O)s1 (stereo not given) | i
CCCn1c(=O)c2ccc(C(=O)NC3CCCCC3)cc2n2c(SCc3ccccc3)nnc12 | i
